# Results from PubChem BioAssay (NCATS).
# Records with an inconclusive call do not appear. Entries that show only a call come without a potency. Activity calls are given as the source filed them. Calls come from the whole dose curve; as a rule, active = well fitted inhibition curve with a large enough effect; inconclusive = small, poorly fitted or top-dose-only effect; inactive = no such curve, though single readings can be large or run the other way.
# Experiment: BET inhibitor-based combinations targeting novel dependencies in MECOM-rearranged (r) AML: UCSD-AML1 cell line (AID 2202235); note: nearly all actives have a fitted effect of over 40% in size
# Settings: UCSD-AML1 AML cells viability, CellTiter-Glo, 48 h; series mostly up to 46 µM
# Text: Ecotropic viral insertion site 1 (EVI1) is located on chromosome 3q26.2 as part of the MECOM (MDS and EVI1 complex) locus. Under normal hematopoiesis, EVI1 is a regulator of hematopoietic stem cell maintenance and self-renewal and EVI1 levels decrease as the cells differentiate. In approximately 5-10% of de novo acute myeloid leukemia (AML) EVI1 is aberrantly expressed, including Chromosomal inv(3)(q21;q26.2) or t(3;3)(q21;q26.2) alterations (MECOM-r) that account for about 50% of AML with EVI1 overexpression 31. AMLs with high levels of EVI1 have a poor prognosis and an overall survival time averaging between 10-14 months. EVI1 overexpression confers resistance in leukemia cells, highlighting the need to develop new targeted therapies for EVI1 overexpressing AMLs. Here, we performed an unbiased chemical drug screening by evaluating the single agent activity of a collection of 2,480 oncology-focused, approved and investigational drugs (NCATS Mechanism Interrogation Plates, MIPE v5.0) against a panel of seven AML cell lines. These included four MECOM-r cell-lines (AML-191, AML-194, UCSD-AML1 and HNT-34) and three non-MECOM-r AMLs (MV4-11, OCI-AML3 and SET-2). Exploiting the mechanistic redundancy built in the library, we identified target-level sensitivities in MECOM-r AML cells and relative activity as compared to other AML subtypes.
# A collection of 2480 mechanistically annotated dugs (MIPE v5.0) was used to screen four 3q26.2 rearranged AML cell lines and three non-3q26.2 rearranged AML cell lines. This library purposely exploits redundancy by including multiple inhibitors of key onco-targets, while simultaneously encompassing mechanistic diversity, targeting more than 800 distinct mechanisms of action. Briefly, cells were seeded in 5 uL of growth media using a Multidrop Combi dispenser into 1536 well white polystyrene tissue culture treated plates (Corning) at a density of 500cells/well. For each cell-line, for each of the 2480 drugs in MIPE v5.0 library, an 11-point dose curve was generated via a 1536 pin-tool. Plates were incubated for 48 hr at standard incubator conditions, covered by a stainless steel gasketed lid to prevent evaporation. Cell viability was determined by luminescence based, Cell Titer Glo assay (Promega). In detail, 3 uL of Cell Titer Glo were added to each well and plates were incubated at room temperature for 15 min with a stainless-steel lid in place. Luminescence readings were taken using a Viewlux (PerkinElmer) with a 2 s exposure time per plate. Compound dose-response curves were normalized to DMSO and empty well controls on each plate. Quantitative drug activity data from dose-response curves was determined utilizing area Under the Curve (AUC) and Z-transformed AUC (Z-AUC, a mean-centering transformation applied to each individual cell-line screened).
# Potency is the fitted concentration of half-maximal effect.
row,Compound,Potency
1,O=S(=O)(F)Cc1ccccc1,inactive
2,O=C(O)c1nn(Cc2ccc(Cl)cc2Cl)c2ccccc12,inactive
3,CCN1C[C@]2(OC(=O)c3ccccc3NC(C)=O)CC[C@H](OC)[C@@]34[C@H]5CC6[C@@H](OC)C[C@](O)(C(C[C@@H]23)[C@@H]14)[C@@]5(O)[C@@H]6OC,inactive
4,Cc1[nH]ncc1-c1cc2nc([C@@H]3CC4CCN3CC4)[nH]c(=O)c2s1,9.34 µM (active)
5,CCOC(=O)c1c(C(C#N)=CN)c2ccc(Cl)c(Cl)c2n1C,inactive
6,CCNC(=O)C[C@@H]1N=C(c2ccc(Cl)cc2)c2cc(OC)ccc2-n2c(C)nnc21,0.833 µM (active)
7,CN(C)[C@@H]1C(=O)C(C(N)=O)=C(O)[C@@]2(O)C(=O)C3=C(O)c4c(O)cccc4[C@@](C)(O)[C@H]3C[C@@H]12,inactive
8,O=C(Oc1ccc([N+](=O)[O-])cc1)N1CCC(C(O)(c2ccc3c(c2)OCO3)c2ccc3c(c2)OCO3)CC1,inactive
9,Cn1c(COP(=O)(NCCBr)NCCBr)cnc1[N+](=O)[O-],inactive
10,CCOP(=O)(OCC)C(C)NC(=O)N(CCCl)N=O (stereo not given),inactive
11,CC(N[C@H]1C[C@@H]1c1ccccc1)c1ccc2c(c1)OCCO2 (stereo not given in full),1.05 µM (active)
12,O=C(O)C(=O)c1cn(Cc2ccccc2)c2ccc(-c3ccc(OC(F)(F)F)cc3)cc12,inactive
13,CC(=O)OC[C@H]1O[C@@H]([S-])[C@H](OC(C)=O)[C@@H](OC(C)=O)[C@@H]1OC(C)=O.CC[PH+](CC)CC.[Au],0.934 µM (active)
14,O=C1C=CC[C@@H]2[C@H]3CCCN4CCC[C@@H](CN12)[C@@H]34,inactive
15,CC(C)c1cccc(C(C)C)c1O,inactive
16,CC1=C2C[C@H]3[C@@H](CC=C4C[C@@H](O)CC[C@@]43C)[C@@H]2CC[C@]12O[C@@H]1C[C@H](C)CN[C@H]1[C@H]2C,inactive
17,CC[C@H]1/C=C\C=C/C[C@@H](C)[C@H](O)[C@@](C)(O)C(=O)[C@@H](C)[C@H](O)[C@@H](C)C(=O)[C@@H](C)[C@H](O)[C@@H](C)/C=C\C(=O)O[C@@H]2[C@H](C)[C@H](CC1)O[C@]1(CC[C@H](C)[C@H](C[C@@H](C)O)O1)[C@H]2C,7.42 µM (active)
18,C[C@H]1CCC/C=C/C2C[C@H](O)C[C@H]2[C@H](O)/C=C/C(=O)O1 (stereo not given in full),0.209 µM (active)
19,Cc1ncc(OC[C@@]2(c3cccc(F)c3)C[C@H]2C(=O)Nc2ccc(F)cn2)c(C)n1,inactive
20,C/C=C(/C)C(=O)O[C@H]1C(C)=C2[C@H]([C@@H]1OC(=O)CCCCCCC)[C@@](C)(OC(C)=O)C[C@H](OC(=O)CCC)[C@@]1(O)[C@H]2OC(=O)[C@@]1(C)O,0.132 µM (active)

row,Compound,Potency
1,CN1C(=O)COc2c(C(=O)NC3CN4CCC3CC4)cc(Cl)cc21 (stereo not given),inactive
2,COC[C@@H](NC(C)=O)C(=O)NCc1ccccc1,inactive
3,O=C(CBr)N1CC([N+](=O)[O-])([N+](=O)[O-])C1,inactive
4,CC(C)(NC(=O)O[C@@H]1CN2CCC1CC2)c1csc(-c2ccc(F)cc2)n1,inactive
5,O=c1[nH]c2ccccc2n1CCCN1CCC(n2c(=O)[nH]c3cc(Cl)ccc32)CC1,inactive
6,C[C@@H]1C[C@@H]([C@H](O)CC2CC(=O)NC(=O)C2)C(=O)[C@@H](C)C1,0.263 µM (active)
7,O=C1CC[C@@]2(O)[C@H]3Cc4ccc(O)c5c4[C@@]2(CCN3CC2CC2)[C@H]1O5,inactive
8,C[C@]12CC[C@H]3[C@@H](CC[C@@]45O[C@@H]4C(O)=C(C#N)C[C@]35C)[C@@H]1CC[C@@H]2O,inactive
9,C[C@H]1[C@H](O)[C@@H](C)/C=C/C=C/CC/C=C/C=C/C=C/C=C/[C@H](O[C@@H]2O[C@H](C)[C@@H](O)[C@H](N)[C@@H]2O)C[C@@H]2O[C@](O)(C[C@@H](O)[C@H](O)CC[C@@H](O)C[C@@H](O)C[C@@H](O)CC(=O)O[C@H]1C)C[C@H](O)[C@H]2C(=O)O,inactive
10,COc1ccc(C(=O)N2CCCC2=O)cc1,inactive
11,C[C@@H]1CC[C@@]2(OC1)O[C@H]1C[C@H]3[C@@H]4CC=C5C[C@@H](O[C@@H]6O[C@H](CO)[C@@H](O[C@@H]7O[C@@H](C)[C@H](O)[C@@H](O)[C@H]7O)[C@H](O)[C@H]6O[C@@H]6O[C@@H](C)[C@H](O)[C@@H](O)[C@H]6O)CC[C@]5(C)[C@H]4CC[C@]3(C)[C@H]1[C@@H]2C,8.33 µM (active)
12,COc1cc([C@@H]2c3cc4c(cc3[C@@H](O)C3COC(=O)C32)OCO4)cc(OC)c1O (stereo not given in full),0.332 µM (active)
13,CN1[C@H]2CC(O)C[C@H]1[C@H]1O[C@H]12 (stereo not given in full),inactive
14,CC(C)(O)/C=C\C(=O)[C@](C)(O)[C@H]1[C@H](O)C[C@]2(C)[C@@H]3CC=C4[C@@H](C=C(O)C(=O)C4(C)C)[C@]3(C)C(=O)C[C@@]12C,0.148 µM (active)
15,C[C@]12Cc3cn[nH]c3C[C@@H]1CC[C@@H]1[C@@H]2CC[C@@]2(C)[C@H]1CC[C@]2(C)O,inactive
16,NC(=O)[C@@H](CC1CC1)[C@@H](CCC(F)(F)F)C(=O)N[C@H]1N=C(c2ccccc2)c2cccc(F)c2NC1=O,inactive
17,COc1cccc2c1C(=O)c1c(O)c3c(c(O)c1C2=O)C[C@@](O)(C(=O)CO)CC3OC1CC(N2CCOC(OC)C2)C(O)C(C)O1 (stereo not given in full),0.0047 µM (active)
18,C[C@]12CC[C@H]3[C@@H](CCC4=CC(=O)CC[C@@]43C)[C@H]1CC[C@H]2OC(=O)CCC1CCCC1,inactive
19,CC(C)[C@]12O[C@H]1[C@@H]1O[C@]13[C@]1(O[C@H]1C[C@H]1C4=C(CC[C@@]13C)C(=O)OC4)[C@@H]2O,0.0417 µM (active)
20,CC1(C)CC(O)CC(C)(C)N1O,inactive
